The panel holds about 83,000 compounds, 20% with a hit somewhere; the sample as a whole holds those more often.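 Plates (96-well) were seeded with cells, treated with compound at one concentration, and incubated for 48 hours before percent growth was determined.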 Values without a mark were called inactive. The source made the active and inactive calls. How the source made its calls: active means growth percent below 10; inactive means the rest.

What all share (assay): NCI-60 one-dose screen, 48 h (100 = growth as untreated, 0 = no growth, -100 = all killed)
Details in all cases: 10 µM unless noted

The test system of test [1] is BT-549 breast.
The subject of test [2] is MDA-MB-435 melanoma.
Test [3] deals with SW-620 colon.
In test [4] the test system is MCF7 breast.
Test [5] has as its system HCT-116 colon.
The subject of test [6] is HCC-2998 colon.
For test [7], the system named is KM12 colon.

On to `c1ccc2c(NCCCn3ccnc3)c3oc4ccccc4c3nc2c1`, for which the growth was 21.6% in test [1]; 3.7% (active) in test [2]; -16.9% (active) in test [3]; -11.4% (active) in test [4]; 6.12% (active) in test [5]; 0.465% (active) in test [6]. The growth in test [7] was 7.47% (active).
`N=C1CC(=O)NN1C(=O)CSc1nc2sc3c(c2c(=O)n1-c1ccc(Cl)cc1)CCCC3`: the growth is 102% in test [1]; 106% in test [2]; 98% in test [3]; 91.8% in test [4]; 99% in test [5]; 116% in test [6]. Besides, in test [7], the growth was 104%.
For the compound `CCOC(=O)c1c(Nc2ccccc2)nn2c(-c3ccco3)c(C#N)cnc12`, the growth in test [1] was 83.1%; in test [2], 93%; in test [3], 94.7%; in test [4], 83.2%; in test [5], 92.5%; in test [6], 112%. The growth in test [7] is 98.6%.
For the compound `O=C(CSc1nc2sc3c(c2c(=O)n1-c1ccc(Cl)cc1)CCCC3)NNC(=O)Nc1ccc(Cl)c(C(F)(F)F)c1`, the growth in test [1] was 69%; in test [2], 46.8%; in test [3], 4.66% (active); in test [4], 18.6%; in test [5], 13.6%; in test [6], 42.4%. Further, in test [7], the growth was 25.9%.
With `COc1ccc(/C=N/Nc2ccnc3cc(Cl)ccc23)cc1Cl`, the growth is -79.8% (active) in test [1]; -84.1% (active) in test [2]; -89% (active) in test [3]; -12.2% (active) in test [4]; -89.4% (active) in test [5]; -39.9% (active) in test [6]. In addition, the growth in test [7] was -88.6% (active).
On to `CCN(CC)c1ccc(C=O)c(OCc2cn(CC(=O)Nc3ccc(Cl)cc3)nn2)c1`, for which the growth in test [1] was 81.4%; in test [2], 79.8%; in test [3], 85.6%; in test [4] it was 52.9%; in test [5] it was 47.3%; in test [6] it was 86.1%. Besides, the growth in test [7] was 70.4%.
For `O=C(CCN1C(=O)/C(=C/c2ccccc2)SC1=S)N1CCOCC1`, the growth is 104% in test [1]; 81.9% in test [2]; 79% in test [3]; 40.9% in test [4]; 89.6% in test [5]; 112% in test [6]. Besides, the growth in test [7] is 84.3%.
Take `COc1ccccc1C(=O)CSc1nc(Nc2ccc(S(N)(=O)=O)cc2)c2ccccc2n1`: the growth in test [1] was 111%; in test [2], 90.4%; in test [3], 98.1%; in test [4], 44.6%; in test [5] it was 77%; in test [6], 103%. Also, in test [7], the growth was 78.4%.
As for `c1ccc(CNc2ncnc3ccc(-c4cnc5[nH]ncc5c4)cc23)cc1`, the growth in test [1] is 62.2%; in test [2], 86.9%; in test [3], 72.9%; in test [4] it was 30.3%; in test [5] it was 80.1%; in test [6] it was 83.6%. Also, the growth in test [7] is 84.9%.
Turning to `COC(=O)C1CN(S(=O)(=O)/N=C2\NC(=O)NC2=C(Cl)Cl)C1`, the growth in test [1] was 110%; in test [2], 107%; in test [3] it was 114%; in test [4] it was 34.1%; in test [5], 111%; in test [6], 121%. For the same compound, the growth in test [7] is 8.89% (active).
With `COc1ccc(-c2nc3ccc(-c4nnc(SCC(=O)Nc5ccc(C(C)=O)cc5)o4)cc3[nH]2)cc1`, the growth is 112% in test [1]; 102% in test [2]; 103% in test [3]; 77.1% in test [4]; 109% in test [5]; 111% in test [6]. For the same compound, the growth in test [7] is 105%.
For `CC(=O)Oc1ccccc1C(=O)Nc1ccc(C(=O)/C=C/c2ccncc2)cc1`, the growth is 57.1% in test [1]; 18.2% in test [2]; 0.322% (active) in test [3]; 2.69% (active) in test [4]; -72.5% (active) in test [5]; 13.3% in test [6]. Further, the growth in test [7] was -31.9% (active).
As for `CS(=O)(=O)Nc1ccc(-c2nn(-c3ccc(S(C)(=O)=O)cc3)cc2/C=C/C(=O)c2ccc(NC(=O)CO[N+](=O)[O-])cc2)cc1`, the growth is 98.7% in test [1]; 106% in test [2]; 113% in test [3]; 94.5% in test [4]; 103% in test [5]; 101% in test [6]. Also, the growth in test [7] is 106%.
Turning to `O=C1/C(=C/C2=Cc3ccccc3OC2)SC(=S)N1c1ccc(F)cc1`, the growth in test [1] is 100%; in test [2] it was 101%; in test [3], 107%; in test [4], 90.6%; in test [5], 99.1%; in test [6] it was 107%. Further, the growth in test [7] is 97.5%.
For `O=C1Nc2ccc(Cl)cc2/C1=C/c1ccc(OCC(=O)c2ccc(Br)cc2)cc1`, the growth is 118% in test [1]; 99.1% in test [2]; 89.9% in test [3]; 80.1% in test [4]; 95.5% in test [5]; 99.5% in test [6]. The growth in test [7] is 59.1%.
In the case of `CS(=O)(=O)c1ccc(-c2nc3ccccn3c2/C=N/Nc2nc(-c3ccc(Cl)cc3)cs2)cc1`, the growth was 103% in test [1]; 96.8% in test [2]; 113% in test [3]; 91.6% in test [4]; 101% in test [5]; 125% in test [6]. In addition, the growth in test [7] was 112%.
Turning to `C[C@@H]1CN(c2ccc3ncc(C#Cc4cncc(C(=O)Nc5ccc(CN6CCN(C)CC6)c(C(F)(F)F)c5)c4)n3n2)C[C@H](C)O1`, the growth in test [1] is -27.2% (active); in test [2] it was -90.1% (active); in test [3] it was -52.3% (active); in test [4], -64% (active); in test [5] it was -71.4% (active); in test [6] it was -30% (active). Moreover, in test [7], the growth is -7.61% (active).

Source of the values: PubChem BioAssay (NCI).
